Measurements reported in article PMC7862700, “An all-to-all approach to the identification of sequence-specific readers for epigenetic DNA modifications on cytosine”.

Assays:
Experiment in all cases: DAPPL (digital affinity profiling via proximity ligation, sequencing); 10 mM Tris-HCl pH 7.5, 50 mM NaCl, 1 mM DTT, 4% glycerol, room temperature, 30 min; GST-TFs on glutathione beads, 16-mer random dsDNA library, 0.1% formaldehyde crosslink after washing; high values mean tight binding
FEV = biological target: T1, FEV (Homo sapiens, UniProt Q99581 1-238); details: protein: recombinant; tags: N-terminal GST; dsDNA, one strand shown
T1 sequence: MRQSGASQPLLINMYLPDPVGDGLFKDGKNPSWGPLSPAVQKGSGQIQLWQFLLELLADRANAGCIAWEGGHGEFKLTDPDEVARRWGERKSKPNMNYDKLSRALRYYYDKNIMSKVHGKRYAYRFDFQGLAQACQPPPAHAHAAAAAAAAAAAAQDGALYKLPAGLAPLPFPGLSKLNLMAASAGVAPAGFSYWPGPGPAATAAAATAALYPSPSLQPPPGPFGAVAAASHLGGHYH
In short: (§1)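 Each value of binding signal is a hexamer's read frequency for a factor divided by the same hexamer's frequency in the tag-only sample. Barcoded, bead-captured GST fusions of human transcription factors made in yeast were pooled with that sample and incubated with 200 nmole of a random double-stranded 16-mer DNA library in Tris/NaCl/DTT/glycerol buffer at room temperature for 30 min. Washing, 0.1% formaldehyde crosslinking, proximity ligation, PCR and Illumina NextSeq500 sequencing followed.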

ETV5 = ETV5 (Homo sapiens, UniProt P41161 1-510); details: protein: recombinant; tags: N-terminal GST; dsDNA, one strand shown
In short: as §1

HSF1 = HSF1 (Homo sapiens, UniProt Q00613 1-529); details: protein: recombinant; tags: N-terminal GST; chain copies: 3; dsDNA, one strand shown
In short: as §1

SPIC = biological target: T2, SPIC (Homo sapiens, UniProt Q8N5J4 1-248); details: protein: recombinant; tags: N-terminal GST; dsDNA, one strand shown
T2 sequence: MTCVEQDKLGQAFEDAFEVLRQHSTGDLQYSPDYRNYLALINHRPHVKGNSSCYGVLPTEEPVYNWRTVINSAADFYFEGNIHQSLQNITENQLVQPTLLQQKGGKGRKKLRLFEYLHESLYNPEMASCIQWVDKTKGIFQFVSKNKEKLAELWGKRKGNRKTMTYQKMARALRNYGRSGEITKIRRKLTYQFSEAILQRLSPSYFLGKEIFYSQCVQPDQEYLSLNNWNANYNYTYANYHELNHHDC
In short: as §1

ELF4 = ELF4 (Homo sapiens, UniProt Q99607 1-663); details: protein: recombinant; tags: N-terminal GST; dsDNA, one strand shown
In short: as §1

ELK4 = biological target: T3, ELK4 (Homo sapiens, UniProt P28324-2 1-405); details: protein: recombinant; tags: N-terminal GST; dsDNA, one strand shown
T3 sequence: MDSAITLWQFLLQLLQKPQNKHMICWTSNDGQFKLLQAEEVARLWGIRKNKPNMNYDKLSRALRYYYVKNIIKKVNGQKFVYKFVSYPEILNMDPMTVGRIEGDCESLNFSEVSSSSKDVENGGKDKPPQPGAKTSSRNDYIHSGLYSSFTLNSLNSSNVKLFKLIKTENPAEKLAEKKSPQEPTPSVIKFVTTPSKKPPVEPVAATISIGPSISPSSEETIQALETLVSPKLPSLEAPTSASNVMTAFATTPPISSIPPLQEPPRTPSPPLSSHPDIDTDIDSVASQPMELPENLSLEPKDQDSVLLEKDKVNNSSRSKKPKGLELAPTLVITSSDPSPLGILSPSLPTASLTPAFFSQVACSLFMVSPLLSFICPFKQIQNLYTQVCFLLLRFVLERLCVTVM
In short: as §1

ETV2 = biological target: T4, ETV2 (Homo sapiens, UniProt O00321 1-342); details: protein: recombinant; tags: N-terminal GST; dsDNA, one strand shown
T4 sequence: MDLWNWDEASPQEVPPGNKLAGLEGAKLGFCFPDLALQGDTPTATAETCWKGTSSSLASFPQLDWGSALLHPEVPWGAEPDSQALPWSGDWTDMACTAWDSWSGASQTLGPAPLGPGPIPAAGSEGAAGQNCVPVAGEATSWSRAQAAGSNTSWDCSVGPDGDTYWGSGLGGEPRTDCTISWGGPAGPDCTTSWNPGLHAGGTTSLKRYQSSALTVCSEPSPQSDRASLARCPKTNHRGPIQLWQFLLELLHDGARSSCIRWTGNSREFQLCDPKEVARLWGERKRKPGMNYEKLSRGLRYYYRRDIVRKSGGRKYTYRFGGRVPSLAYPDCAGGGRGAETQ
In short: as §1

ELF3 = biological target: T5, ELF3 (Homo sapiens, UniProt P78545 1-371); details: protein: recombinant; tags: N-terminal GST; dsDNA, one strand shown
T5 sequence: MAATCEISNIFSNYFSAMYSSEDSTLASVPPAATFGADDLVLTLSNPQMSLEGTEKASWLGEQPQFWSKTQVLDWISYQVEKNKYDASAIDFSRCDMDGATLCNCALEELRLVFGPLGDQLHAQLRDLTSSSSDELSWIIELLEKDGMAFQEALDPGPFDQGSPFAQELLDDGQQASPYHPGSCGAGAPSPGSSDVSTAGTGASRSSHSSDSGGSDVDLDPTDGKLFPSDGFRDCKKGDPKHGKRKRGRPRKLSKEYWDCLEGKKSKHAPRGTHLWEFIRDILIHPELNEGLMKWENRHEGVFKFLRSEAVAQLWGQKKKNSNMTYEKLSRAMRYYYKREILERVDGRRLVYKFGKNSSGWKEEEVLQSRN
In short: as §1

CRX = CRX (Homo sapiens, UniProt O43186 1-299); details: protein: recombinant; tags: N-terminal GST; dsDNA, one strand shown
In short: as §1

ETV1 = ETV1 (Homo sapiens, UniProt P50549 1-477); details: protein: recombinant; tags: N-terminal GST; dsDNA, one strand shown
In short: as §1

ERF = biological target: T6, ERF (Homo sapiens, UniProt P50548 1-548); details: protein: recombinant; tags: N-terminal GST; dsDNA, one strand shown
T6 sequence: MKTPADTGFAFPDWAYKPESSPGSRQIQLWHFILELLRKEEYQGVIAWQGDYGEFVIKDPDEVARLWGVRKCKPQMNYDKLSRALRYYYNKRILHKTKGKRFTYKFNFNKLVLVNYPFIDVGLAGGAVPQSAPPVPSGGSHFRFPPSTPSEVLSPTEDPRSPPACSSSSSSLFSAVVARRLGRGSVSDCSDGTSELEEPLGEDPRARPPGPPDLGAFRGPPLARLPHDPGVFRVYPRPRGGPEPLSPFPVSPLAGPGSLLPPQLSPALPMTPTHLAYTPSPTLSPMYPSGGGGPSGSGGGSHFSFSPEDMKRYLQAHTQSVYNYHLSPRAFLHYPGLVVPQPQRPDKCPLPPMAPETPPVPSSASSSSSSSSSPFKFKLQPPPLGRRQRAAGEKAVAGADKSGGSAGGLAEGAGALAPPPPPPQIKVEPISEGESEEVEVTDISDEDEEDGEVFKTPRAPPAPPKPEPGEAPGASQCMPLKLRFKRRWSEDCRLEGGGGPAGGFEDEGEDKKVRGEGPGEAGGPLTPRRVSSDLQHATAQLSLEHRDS
In short: as §1

ETV3L = biological target: T7, ETV3L (Homo sapiens, UniProt Q6ZN32 1-361); details: protein: recombinant; tags: N-terminal GST; dsDNA, one strand shown
T7 sequence: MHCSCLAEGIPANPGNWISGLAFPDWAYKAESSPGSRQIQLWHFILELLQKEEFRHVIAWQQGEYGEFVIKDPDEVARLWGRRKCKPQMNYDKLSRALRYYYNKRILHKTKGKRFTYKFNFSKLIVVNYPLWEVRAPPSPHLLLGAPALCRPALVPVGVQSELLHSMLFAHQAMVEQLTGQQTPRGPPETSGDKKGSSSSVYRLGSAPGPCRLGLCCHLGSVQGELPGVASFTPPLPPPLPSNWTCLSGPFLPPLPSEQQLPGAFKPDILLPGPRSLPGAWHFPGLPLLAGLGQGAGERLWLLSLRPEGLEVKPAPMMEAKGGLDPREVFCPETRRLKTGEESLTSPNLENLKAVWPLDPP
In short: as §1

ETS2 = biological target: T8, ETS2 (Homo sapiens, UniProt P15036 1-469); details: protein: recombinant; tags: N-terminal GST; dsDNA, one strand shown
T8 sequence: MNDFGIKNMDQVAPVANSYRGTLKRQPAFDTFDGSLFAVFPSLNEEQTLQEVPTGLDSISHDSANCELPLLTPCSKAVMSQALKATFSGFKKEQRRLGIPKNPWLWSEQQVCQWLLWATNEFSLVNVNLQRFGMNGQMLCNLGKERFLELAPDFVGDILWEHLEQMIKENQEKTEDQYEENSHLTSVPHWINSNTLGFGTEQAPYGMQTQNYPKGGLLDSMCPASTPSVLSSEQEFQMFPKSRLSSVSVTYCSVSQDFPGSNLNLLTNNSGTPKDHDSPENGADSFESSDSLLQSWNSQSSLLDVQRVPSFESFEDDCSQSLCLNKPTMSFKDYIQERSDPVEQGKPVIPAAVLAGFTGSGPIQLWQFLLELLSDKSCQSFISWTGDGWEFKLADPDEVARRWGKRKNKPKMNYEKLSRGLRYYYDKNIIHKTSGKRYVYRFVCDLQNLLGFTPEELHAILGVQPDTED
In short: as §1

SPDEF = biological target: T9, SPDEF (Homo sapiens, UniProt O95238 1-335); details: protein: recombinant; tags: N-terminal GST; dsDNA, one strand shown
T9 sequence: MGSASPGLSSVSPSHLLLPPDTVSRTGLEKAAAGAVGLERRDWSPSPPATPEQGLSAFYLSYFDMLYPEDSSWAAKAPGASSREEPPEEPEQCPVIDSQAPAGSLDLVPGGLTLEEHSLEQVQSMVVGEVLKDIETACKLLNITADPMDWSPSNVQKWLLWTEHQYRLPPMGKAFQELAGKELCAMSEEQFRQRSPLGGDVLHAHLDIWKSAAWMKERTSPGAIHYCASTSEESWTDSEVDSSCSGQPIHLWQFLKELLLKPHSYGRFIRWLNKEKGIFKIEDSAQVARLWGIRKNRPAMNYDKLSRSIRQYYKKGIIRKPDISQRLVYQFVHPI
In short: as §1

ETV7 = biological target: T10, ETV7 (Homo sapiens, UniProt Q9Y603 1-341); details: protein: recombinant; tags: N-terminal GST; dsDNA, one strand shown
T10 sequence: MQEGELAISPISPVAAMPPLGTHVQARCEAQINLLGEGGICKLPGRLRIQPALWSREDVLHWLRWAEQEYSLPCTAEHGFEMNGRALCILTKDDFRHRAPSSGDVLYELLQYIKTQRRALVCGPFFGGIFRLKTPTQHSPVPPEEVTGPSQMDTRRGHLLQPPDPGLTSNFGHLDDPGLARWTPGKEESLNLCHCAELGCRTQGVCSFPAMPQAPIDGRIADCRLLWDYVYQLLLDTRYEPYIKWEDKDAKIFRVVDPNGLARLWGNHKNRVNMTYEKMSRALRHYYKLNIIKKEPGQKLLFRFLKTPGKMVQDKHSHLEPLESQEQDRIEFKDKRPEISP
In short: as §1

ELF5 = biological target: T11, ELF5 (Homo sapiens, UniProt Q9UKW6-2 1-255); details: protein: recombinant; tags: N-terminal GST; dsDNA, one strand shown
T11 sequence: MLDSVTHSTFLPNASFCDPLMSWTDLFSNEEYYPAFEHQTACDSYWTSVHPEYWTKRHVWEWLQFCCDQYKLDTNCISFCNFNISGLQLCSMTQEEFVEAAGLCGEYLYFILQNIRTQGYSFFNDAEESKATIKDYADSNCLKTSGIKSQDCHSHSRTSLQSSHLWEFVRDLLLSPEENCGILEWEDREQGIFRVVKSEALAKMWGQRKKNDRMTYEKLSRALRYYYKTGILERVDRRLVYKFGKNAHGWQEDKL
In short: as §1

ETV3 = biological target: T12, ETV3 (Homo sapiens, UniProt P41162-2 1-143); details: protein: recombinant; tags: N-terminal GST; dsDNA, one strand shown
T12 sequence: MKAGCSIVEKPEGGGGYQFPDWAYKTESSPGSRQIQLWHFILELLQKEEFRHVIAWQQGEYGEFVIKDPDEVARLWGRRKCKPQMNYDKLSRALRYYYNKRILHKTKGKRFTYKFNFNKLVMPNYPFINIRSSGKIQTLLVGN
In short: as §1

ETV6 = ETV6 (Homo sapiens, UniProt P41212 1-452); details: protein: recombinant; tags: N-terminal GST; dsDNA, one strand shown
In short: as §1

Sequence of CRX (O43186 whole entry): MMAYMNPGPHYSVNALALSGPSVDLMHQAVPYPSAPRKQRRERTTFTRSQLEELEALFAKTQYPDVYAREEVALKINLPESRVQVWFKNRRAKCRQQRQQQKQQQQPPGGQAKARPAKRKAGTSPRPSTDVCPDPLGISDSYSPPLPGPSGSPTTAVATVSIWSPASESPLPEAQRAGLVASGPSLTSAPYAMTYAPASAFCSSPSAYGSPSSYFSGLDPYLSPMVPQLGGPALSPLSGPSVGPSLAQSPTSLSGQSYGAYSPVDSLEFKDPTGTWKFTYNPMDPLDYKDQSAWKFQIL
Sequence of ETV1 (P50549 whole entry): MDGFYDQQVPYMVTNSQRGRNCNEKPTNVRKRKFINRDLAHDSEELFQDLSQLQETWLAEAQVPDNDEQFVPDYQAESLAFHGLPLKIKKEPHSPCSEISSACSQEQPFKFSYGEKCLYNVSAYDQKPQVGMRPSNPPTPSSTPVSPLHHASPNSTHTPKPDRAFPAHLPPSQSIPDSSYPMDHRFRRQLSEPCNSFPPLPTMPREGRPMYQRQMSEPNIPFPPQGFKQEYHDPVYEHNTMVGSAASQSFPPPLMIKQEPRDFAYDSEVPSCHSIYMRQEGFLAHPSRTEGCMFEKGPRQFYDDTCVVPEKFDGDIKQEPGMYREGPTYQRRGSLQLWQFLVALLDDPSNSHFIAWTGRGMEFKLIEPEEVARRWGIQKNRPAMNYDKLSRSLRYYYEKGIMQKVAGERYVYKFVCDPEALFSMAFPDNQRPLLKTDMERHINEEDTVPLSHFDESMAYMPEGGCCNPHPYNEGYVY
Sequence of ETV5 (P41161 whole entry): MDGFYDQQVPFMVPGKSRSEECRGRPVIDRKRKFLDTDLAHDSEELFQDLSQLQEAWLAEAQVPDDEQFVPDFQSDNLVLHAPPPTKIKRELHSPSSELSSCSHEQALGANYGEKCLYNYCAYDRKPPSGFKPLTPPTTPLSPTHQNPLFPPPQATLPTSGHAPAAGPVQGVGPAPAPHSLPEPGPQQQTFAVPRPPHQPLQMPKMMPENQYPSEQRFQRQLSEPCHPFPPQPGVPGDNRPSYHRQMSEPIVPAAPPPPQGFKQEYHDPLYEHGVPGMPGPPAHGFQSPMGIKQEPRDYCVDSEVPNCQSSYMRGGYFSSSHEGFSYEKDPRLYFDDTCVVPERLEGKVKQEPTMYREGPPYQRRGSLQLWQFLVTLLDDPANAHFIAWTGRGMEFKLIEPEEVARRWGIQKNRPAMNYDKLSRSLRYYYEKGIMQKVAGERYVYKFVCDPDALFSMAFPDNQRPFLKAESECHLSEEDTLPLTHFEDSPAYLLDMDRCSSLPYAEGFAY
Sequence of HSF1 (Q00613 whole entry): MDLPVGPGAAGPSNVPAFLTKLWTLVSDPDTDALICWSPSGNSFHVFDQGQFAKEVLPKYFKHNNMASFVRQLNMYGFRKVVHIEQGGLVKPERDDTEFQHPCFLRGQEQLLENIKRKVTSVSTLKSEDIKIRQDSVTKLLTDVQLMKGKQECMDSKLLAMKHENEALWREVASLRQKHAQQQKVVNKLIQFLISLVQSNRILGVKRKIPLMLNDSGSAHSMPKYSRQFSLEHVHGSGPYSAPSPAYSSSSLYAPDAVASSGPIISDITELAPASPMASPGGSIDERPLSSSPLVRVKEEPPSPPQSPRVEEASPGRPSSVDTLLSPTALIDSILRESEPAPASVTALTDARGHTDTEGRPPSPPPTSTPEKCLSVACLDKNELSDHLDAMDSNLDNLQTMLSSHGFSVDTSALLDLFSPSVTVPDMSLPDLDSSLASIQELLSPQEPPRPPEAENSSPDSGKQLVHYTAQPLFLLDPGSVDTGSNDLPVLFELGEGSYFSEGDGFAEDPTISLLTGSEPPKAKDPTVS
Sequence of ETV6 (P41212 whole entry): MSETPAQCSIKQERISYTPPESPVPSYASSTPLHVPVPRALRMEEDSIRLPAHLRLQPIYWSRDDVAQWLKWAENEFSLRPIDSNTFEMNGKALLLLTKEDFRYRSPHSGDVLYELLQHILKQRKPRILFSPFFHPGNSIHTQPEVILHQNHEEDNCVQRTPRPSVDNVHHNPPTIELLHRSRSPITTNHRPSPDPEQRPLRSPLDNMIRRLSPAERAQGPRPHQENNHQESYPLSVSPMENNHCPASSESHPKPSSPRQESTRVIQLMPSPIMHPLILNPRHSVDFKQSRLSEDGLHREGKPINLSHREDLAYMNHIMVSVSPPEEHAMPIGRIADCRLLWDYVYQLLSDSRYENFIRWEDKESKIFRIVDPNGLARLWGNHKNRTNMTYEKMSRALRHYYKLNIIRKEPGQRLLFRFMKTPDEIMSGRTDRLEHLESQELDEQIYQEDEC
Sequence of ELF4 (Q99607 whole entry): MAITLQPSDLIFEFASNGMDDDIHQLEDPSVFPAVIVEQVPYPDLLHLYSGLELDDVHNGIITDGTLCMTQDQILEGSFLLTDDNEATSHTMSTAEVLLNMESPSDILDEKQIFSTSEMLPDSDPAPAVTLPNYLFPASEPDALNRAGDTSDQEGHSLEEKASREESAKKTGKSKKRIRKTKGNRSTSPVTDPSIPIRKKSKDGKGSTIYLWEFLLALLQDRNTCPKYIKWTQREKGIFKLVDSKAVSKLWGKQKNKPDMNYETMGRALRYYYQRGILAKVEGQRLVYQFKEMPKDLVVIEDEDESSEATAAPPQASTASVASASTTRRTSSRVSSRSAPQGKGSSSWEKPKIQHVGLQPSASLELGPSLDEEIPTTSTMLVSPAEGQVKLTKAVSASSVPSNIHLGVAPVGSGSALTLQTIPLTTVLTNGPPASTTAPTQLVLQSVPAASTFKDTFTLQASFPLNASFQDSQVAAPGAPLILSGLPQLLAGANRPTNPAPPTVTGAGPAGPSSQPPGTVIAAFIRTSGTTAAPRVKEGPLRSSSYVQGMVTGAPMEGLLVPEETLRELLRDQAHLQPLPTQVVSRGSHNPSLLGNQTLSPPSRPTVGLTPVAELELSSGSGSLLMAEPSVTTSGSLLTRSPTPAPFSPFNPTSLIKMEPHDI

TTGGCA
binding signal (FEV): 1.13 fold enrichment (6-mer frequency, TF over GST control) | binding signal (ETV5): 1.07 fold enrichment (6-mer frequency, TF over GST control) | binding signal (HSF1): 1.04 fold enrichment (6-mer frequency, TF over GST control) | binding signal (SPIC): 1.17 fold enrichment (6-mer frequency, TF over GST control) | binding signal (ELF4): 1.16 fold enrichment (6-mer frequency, TF over GST control) | binding signal (ELK4): 1.34 fold enrichment (6-mer frequency, TF over GST control) | binding signal (ETV2): 1.25 fold enrichment (6-mer frequency, TF over GST control) | binding signal (ELF3): 1.07 fold enrichment (6-mer frequency, TF over GST control) | binding signal (CRX): 1.12 fold enrichment (6-mer frequency, TF over GST control) | binding signal (ETV1): 1.18 fold enrichment (6-mer frequency, TF over GST control) | binding signal (ERF): 1.19 fold enrichment (6-mer frequency, TF over GST control) | binding signal (ETV3L): 1.14 fold enrichment (6-mer frequency, TF over GST control) | binding signal (ETS2): 1.13 fold enrichment (6-mer frequency, TF over GST control) | binding signal (SPDEF): 1.12 fold enrichment (6-mer frequency, TF over GST control) | binding signal (ETV7): 1.09 fold enrichment (6-mer frequency, TF over GST control) | binding signal (ELF5): 1.01 fold enrichment (6-mer frequency, TF over GST control) | binding signal (ETV3): 1.17 fold enrichment (6-mer frequency, TF over GST control) | binding signal (ETV6): 1.19 fold enrichment (6-mer frequency, TF over GST control)
